Test results reported in PubChem BioAssay AID1159580 (chemical genetic matrix, 2015).
The campaign covered roughly 5,500 compounds. About 2,000 (36%) were called active. Not shown: some 18% with an inconclusive outcome. Rule as the data show it: active = normalized growth mostly below about 0.91 (no sharp cut-off); inconclusive = no clear call, values can overlap the other calls; inactive = mostly above about 0.92. This is one part of the list.

Test: chemical genetic growth profiling, strain panel (AID 1159580);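 also: tested at 20 µM; growth read once vehicle control cultures reached saturation at 30 °C; 1 = growth at the plate median or of vehicle wells; lower values mean less growth of the strain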
Conditions: S. cerevisiae deletion strains, growth OD

Measured: normalized growth

CC(N)=O
inactive: locus YAL040C, strain CLN3, stronger effect = lower value 0.973 | locus YER002W, strain NOP16, stronger effect = lower value 0.992 | locus YGR078C, strain PAC10, stronger effect = lower value 1 | locus YGR229C, strain SMI1, stronger effect = lower value 1.01 | locus YJR075W, strain HOC1, stronger effect = lower value 0.991 | locus YNL128W, strain TEP1, stronger effect = lower value 0.997 | locus YNL175C, strain NOP13, stronger effect = lower value 0.992 | locus YNL197C, strain WHI3, stronger effect = lower value 1 | locus YNL224C, strain SQS1, stronger effect = lower value 1.04 | locus YOR083W, strain WHI5 (second series), stronger effect = lower value 1 | locus YPL241C, strain CIN2, stronger effect = lower value 0.975
